An excerpt weighted towards active compounds, which were near 2.2% of everything screened.
VLA-4 inh – inhibition in a human VLA-4 binding assay; AID 2557; P13612; 0.2% of 330,000 active; inhibition, % (about 7 µM as worked out from the volumes in the protocol); VLA-4 expressing cells, ligand binding flow cytometry; in the data active means inhibition above about 50%
CHT inh – inhibitors of human choline transporter CHT; AID 488975; Q9GZV3; B-score at 10 µM; CHT-expressing cells, membrane potential dye, choline response; hits give low values; 0.86% of 310,000 active;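 active means B-score over 3 SD under the library average, and starting fluorescence ratio not unusually high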;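 further: choline stimulus applied at its EC90 after an EC20 pre-addition; B-score computed on integrated fluorescence ratio after choline addition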
Target sequence (Q9GZV3 whole entry, looked up): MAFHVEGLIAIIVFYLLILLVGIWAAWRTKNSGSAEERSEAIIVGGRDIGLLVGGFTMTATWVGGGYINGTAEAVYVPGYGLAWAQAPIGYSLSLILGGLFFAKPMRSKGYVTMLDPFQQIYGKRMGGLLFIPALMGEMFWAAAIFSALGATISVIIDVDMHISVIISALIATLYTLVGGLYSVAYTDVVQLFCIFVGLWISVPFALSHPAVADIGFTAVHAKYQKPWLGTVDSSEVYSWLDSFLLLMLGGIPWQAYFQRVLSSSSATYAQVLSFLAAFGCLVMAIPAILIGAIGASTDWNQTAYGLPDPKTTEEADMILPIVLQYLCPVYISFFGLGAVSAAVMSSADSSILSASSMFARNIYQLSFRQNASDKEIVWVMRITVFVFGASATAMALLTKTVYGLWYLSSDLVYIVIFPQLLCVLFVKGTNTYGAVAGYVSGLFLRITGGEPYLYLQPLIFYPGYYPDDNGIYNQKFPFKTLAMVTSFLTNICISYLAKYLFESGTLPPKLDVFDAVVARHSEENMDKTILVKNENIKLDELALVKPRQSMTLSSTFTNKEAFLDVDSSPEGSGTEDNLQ
AI-2 QS modul – modulators of Vibrio harveyi AI-2 quorum sensing system; Vibrio harveyi JMH597 AI-2 luminescence/OD600 ratio, 9 h; hits give low values; strain lacks LuxN and CqsS sensors; 0 = neutral-control median; activity change, % at 7.5 µM; 0.4% of 300,000 active; in the data active means activity change below about -75%, passing the limit was not always enough;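 further: luminescence divided by OD600 gain over 9 h not by final OD600 alone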
CHT PAM – allosteric activators of human choline transporter CHT; Q9GZV3; CHT-expressing cells, membrane potential dye, choline EC20; hits give high values; LV-AA mutant CHT in HEK293 cells; B-score at 10 µM; 0.49% of 310,000 active;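 active means initial fluorescence not abnormally high and integrated response B-score, plate-corrected, over 3 SD above library mean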
Platelet DG rel – modulates dense granule release in human platelets | human platelet-rich plasma, SFLLRN dense granule ATP release, luminescence | inhibition, %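 (compounds screened at 7.5 µM in platelet-rich plasma)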 | 0.22% of 300,000 active | AID 1663;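 active means mean replicate score, as percent of positive control, at or above 50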
HIF act – HIF pathway transcriptional activation | U2OS HRE-luciferase reporter, luminescence; normalized: DMSO 0%, desferrioxamine 100% | AID 1910 | activation, % at 7.5 µM (by protocol) | 0.32% of 300,000 active;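 active means mean activation of at least 10% of the iron chelator positive control signal, with at least half of replicates also reaching 10%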
CHT inh conf – confirmation of human choline transporter CHT inhibitors | shares compounds with CHT inh | CHT-expressing cells, choline membrane potential dye; LV-to-AA substituted CHT, HEK293 cells | CHT activity remaining % of control (hits give low values), % at 10 µM | 70% of 2,400 active | AID 493221;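 active means choline transporter activity left, mean of duplicates at 10 µM, below buffer-only control mean minus 3 SD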;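 further: depolarization triggered by choline at its EC90 following an EC20 pre-addition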
HEK293 CHT ctr – activity in parental HEK293 cells lacking CHT; shares compounds with CHT inh; membrane potential dye, choline response; active = decrease or increase beyond buffer ±3SD; membrane potential ratio readout (active if shifted either direction beyond buffer ±3SD; no single direction) at 10 µM; 4% of 2,400 active; AID 493222;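 further: parental cells lack the transporter so any hit is non-specific; ratio is peak minus trough fluorescence over baseline after EC90 choline challenge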
Numbers stand for hits; n = inactive; x = no result shown.

SMILES	VLA-4 inh	CHT inh	AI-2 QS modul	CHT PAM	Platelet DG rel	HIF act	CHT inh conf	HEK293 CHT ctr
COc1ccc(CNC(=S)NC2CCCC2)cc1	n	-15	n	n	n	n	n	n
COc1ccccc1N=NC1=C(O)CC(C)(C)CC1=O	n	-5.5	n	n	n	n	n	n
NC(=O)c1c(NC(=O)CN2C(=O)NC(Cc3ccccc3)C2=O)sc2c1CCC2 (stereo not drawn)	n	-6.3	n	n	n	n	61.6%	n
Cc1ccccc1N/N=C/c1c(C)nc2ccccn12	n	-12.6	n	n	n	n	n	n
O=C(NCc1ccc2c(c1)OCO2)C1CCC(=O)N1C1CCCC1 (stereo not drawn)	n	n	n	n	n	n	x	x
CC(C)CC1NC(=O)c2ccc(Cl)cc2-n2c1nc1ccc(Cl)cc1c2=O (stereo not drawn)	n	x	x	x	x	x	x	x
Cc1ccc(S(=O)(=O)N2CCC(=O)N(CCOCc3ccc(F)cc3)CC2)cc1	n	-5.9	n	n	n	n	54%	n
Cc1ccc(NC(=O)COC(=O)CCC2CCCC2)c(Br)c1	n	x	x	x	x	x	x	x
O=C(O)CCSC1CC(=O)N(c2ccccc2)C1=O (stereo not drawn)	n	n	n	n	n	n	x	x
CCOC(=O)CSc1[nH]c2cc(OC)ccc2c1[N+](=O)[O-]	n	n	n	n	n	n	x	x
CCCn1c(CN2CCN(c3cccc(Cl)c3)CC2)nc2c1c(=O)n(C)c(=O)n2C	n	-11.1	n	n	n	n	-12.7%	n
CCOc1ccc(NC(=O)c2c(N)n(C)c(=O)[nH]c2=O)cc1	x	n	n	n	n	n	x	x
CSCCNC(=O)c1ccc(OC2CCN(CCc3ccccc3)CC2)cc1	n	-5.23	n	n	n	n	46.4%	4.78
Cc1ccccc1NC(=O)c1ccc(C)c(S(=O)(=O)N2CCN(C)CC2)c1	n	-5.66	n	n	n	n	59.1%	n
Cc1ccc(C(=O)NC2CCCCC2)cc1S(=O)(=O)N1CCCC1	n	-5.98	n	n	n	n	60.8%	n
COc1ccc(C(=O)OCC(N)=O)cc1[N+](=O)[O-]	n	n	n	n	n	n	x	x
O=[N+]([O-])c1ccc(SCCc2ccccn2)cc1	n	-6.5	n	n	n	n	53%	n
O=c1c(C(c2ccc(Cl)cc2)c2c(O)nc3n(c2=O)CCS3)c(O)nc2n1CCS2	n	n	n	n	n	n	x	x
COc1ccc2c(c1OC)C(=O)N1C2SC(C)(C)[C@H]1C(=O)NC(C)C (stereo partly drawn)	n	n	n	n	n	n	x	x
O=C(c1ccccc1Cl)N1CCSCC1	n	n	n	n	n	n	x	x
CCOC(=O)CSCc1c(C#N)c2ccccc2n1C	n	-6.8	x	n	x	x	n	n
CCCCn1c(CN2CCN(c3cccc(Cl)c3)CC2)nc2c1c(=O)n(C)c(=O)n2C	n	-12.8	n	n	n	n	29.1%	n
O=c1c2cc(Br)ccc2nc(-c2cccc(C(F)(F)F)c2)n1O	n	-6	n	n	n	n	39%	n
Cc1nnc(SCc2ccc(F)cc2)n1NC/C=C/c1ccccc1	n	-7.1	n	n	n	n	n	n
CCc1ccc(S(=O)(=O)c2n[nH]n3c2nc(=O)c2ccccc23)cc1	n	-4.9	n	n	n	n	8.6%	n
SMILES	VLA-4 inh	CHT inh	AI-2 QS modul	CHT PAM	Platelet DG rel	HIF act	CHT inh conf	HEK293 CHT ctr
NC(=S)NNc1c(F)c(F)c(F)c(F)c1F	n	n	n	n	n	n	x	x
CCc1ccc(Nc2n[n+](-c3ccccc3)c(-c3cccc(C)c3)s2)cc1	n	-14.8	x	n	x	x	48.7%	2.6
Cn1c(CN2CCCC2)c(C#N)c2ccccc21	n	-4.97	n	n	n	n	70.6%	n
CCn1c(NCc2ccc(N(C)C)cc2)nc2ccccc21	n	n	n	n	n	n	x	x
CCOC(=O)C1=C(C)N=c2s/c(=C/c3cccc([N+](=O)[O-])c3O)c(=O)n2C1c1cc(OC)c(OC)c(OC)c1 (stereo not drawn)	n	-9.8	n	n	n	n	28%	n
NC(N)=N/N=C/c1ccc(Cl)c(Cl)c1	n	-5.4	n	n	n	n	41%	n
CC(C)c1cc(C(=O)N2CCCC(CCC(=O)N3CCN(c4ccccn4)CC3)C2)no1 (stereo not drawn)	n	-6	n	n	n	n	47%	n
CN1C(=O)CC(c2ccccc2)CC1=O	n	-13	n	n	n	n	n	n
COc1ccccc1NS(=O)(=O)c1cc(C(=O)NCC(c2ccco2)N2CCCCC2)ccc1C (stereo not drawn)	n	-11.5	n	n	n	n	10.9%	n
C=CC[n+]1c(-c2ccc(C)cc2)csc1Nc1c(C)n(C)n(-c2ccccc2)c1=O	n	n	n	n	n	n	x	x
CCOC(=O)c1c(NC(=O)CN2C(=O)C(=O)N(CC(C)C)C2=O)sc(C)c1CC	n	n	n	n	n	n	x	x
Cc1cccc(N2CCN(c3ccc(N4C(=O)CCCC4=O)cc3[N+](=O)[O-])CC2)c1C	n	n	n	n	n	n	x	x
O=[N+]([O-])c1cccc(-c2nc(-c3ccccc3)no2)c1	n	n	n	n	n	n	x	x
CCN(CC)C(=O)CSc1ncnc2sc(-c3ccccc3)cc12	n	n	n	n	n	n	x	x
O=C(COc1cc(F)ccc1[N+](=O)[O-])N1N=C(c2cccs2)CC1c1ccco1 (stereo not drawn)	n	x	x	x	x	x	x	x
O=C(CN1C(=O)NC2(CCOc3ccccc32)C1=O)NCCc1ccccc1 (stereo not drawn)	n	x	x	x	x	x	x	x
CC(C)(C)NC(=O)CSc1nc2cccnc2n1C1CCCCC1	n	n	n	n	n	n	x	x
CCCN(CCC)c1nc(N(CCC)CCC)[nH]c(=O)n1	n	-5.09	n	n	n	n	64.1%	n
CC(C)Cc1csc(NC(=O)c2ccccc2Cl)c1C(=O)O	n	n	n	n	n	n	x	x
CC(N)=Nc1ccc([N+](=O)[O-])cc1	n	n	n	n	n	n	x	x
Fc1ccc(-c2nnc(SCc3ncc(-c4ccccc4)o3)n2CC2CCCO2)cc1 (stereo not drawn)	n	-5.9	n	n	n	n	n	n
Cc1ccc(S(=O)(=O)Nc2ccc(C(=O)N3CCCC3)cc2)cc1	n	n	n	n	n	n	x	x
C=CCn1c(-c2cccs2)nc2ccccc21	n	n	x	n	x	x	x	x
CCOC(=O)c1cc2c(s1)-c1c(C)cccc1OC2	n	-6.8	n	n	n	n	68%	n
